HCV inh: qHTS Assay for Inhibitors of Hepatitis C Virus (HCV). Huh7.5.1 HCVcc-Cre infection, luciferase reporter, 44 h. Potency, µM (doses to about 41.8 µM), for inactives: at the top dose activity change, negative = inhibition, actives largely listed as inhibitors. 340,000 compounds, 3.4% hits. AID 651820, 2012; note: potency is the fitted concentration of half-maximal effect
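Seed cells (1,000/well) for 4 h; treat with compound and infect with HCVcc-Cre, moi about 0.5. Incubate 44 h, then detect luciferase activity.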
HCMV antiviral: qHTS Assay for inhibitors of the human cytomegalovirus (HCMV); HFF cells, HCMV-luciferase reporter, 72 h; hits give low values; activity change, negative = inhibition, % at 57.5 µM; 410,000 compounds, 4.5% hits; AID 1259415, 2018; in the data active = activity change below about -60%; inconclusive = no clear call, values can overlap the other calls; inactive = above about -39%
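Human foreskin fibroblasts infected with luciferase-reporter HCMV at MOI 1 PFU/cell, compounds at two doses. Luciferase measured 72 h post infection; normalized to buffer-only basal and Salinomycin (10uM) controls.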
LASV entry inh: qHTS for Inhibitors of binding or entry into cells for Lassa Virus | Lassa virus pseudotype entry inhibition, cell reporter | Potency, µM (doses to about 37.9 µM), for inactives: top-dose activity change, negative = inhibition, usual class: inhibitors | 300,000 compounds, 1.2% hits | AID 540256, 2011; calls by dose curve; tested in HEK293 cells; note: potency is the fitted concentration of half-maximal effect; nearly all actives have a fitted effect of over 50% in size
Pf growth 96h: Primary qHTS for delayed death inhibitors of the malarial parasite plastid, 96 hour incubation; AID 504834, 2011; Potency, µM (top dose mostly 28.7 µM), inactives show at the highest dose activity change, negative = inhibition, most hits filed as inhibitors; P. falciparum luciferase reporter growth, 96 h; 320,000 compounds, 6.9% hits; note: potency is the fitted concentration of half-maximal effect
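Two parasite generations (96 h, 37 C, 5% CO2) of compound exposure in infected erythrocytes (0.05% parasitemia, 2% hematocrit). Luciferase-reporter P. falciparum; decreased luminescence indicates inhibited growth, aimed at apicoplast-acting delayed death.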
MARV entry inh: qHTS for inhibitors of binding or entry into cells for Marburg Virus; Potency, µM (doses to about 37.8 µM), without a hit: at the highest dose activity change, negative = inhibition, usual class: inhibitors; Marburg virus pseudotyped entry inhibition, cell reporter; AID 540276, 2011; 300,000 compounds, 1.8% hits; calls by dose curve; tested in HEK293 cells; note: potency is the fitted concentration of half-maximal effect
Pf growth 48h: Primary qHTS for delayed death inhibitors of the malarial parasite plastid, 48 hour incubation. P. falciparum luciferase growth in erythrocytes, 48 h. Potency, µM (doses to about 28.7 µM), for the others: at the highest dose activity change, negative = inhibition, hits mostly inhibitors. 310,000 compounds, 5.9% hits. AID 504832, 2011; note: potency is the fitted concentration of half-maximal effect
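Here the parasites carry a stable luciferase gene and grow inside erythrocytes in Albumax-based RPMI medium with compound for one erythrocytic cycle. Activity is scored as loss of luminescent signal.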
* = called active by the depositor; i = inactive; ? = inconclusive; / = no result given; + = active, no number; [ ] = dose if it differs, or a comment. Rows were chosen to be rich in hits. Some 14% of all compounds tested hit in one or more screens of this group. Unless noted, calls come from the whole dose curve; as a rule, active = well fitted inhibition curve with a large enough effect; inconclusive = small, poorly fitted or top-dose-only effect, or another doubt; inactive = no such curve, though single readings can be large or run the other way. % is set by controls: 0 for no effect and ±100 for the full control effect.

SMILES	HCV inh	HCMV antiviral	LASV entry inh	Pf growth 96h	MARV entry inh	Pf growth 48h
O=C(N/N=C/c1cccnc1)c1ccc([N+](=O)[O-])cc1	16.3%	-7.9	8.4%	?	17.1%	-3.0%
CSc1nc(N)nc2c1ncn2CC(=O)N[C@H](CO)Cc1c[nH]c2ccccc12	13.0%	-4.8	/	/	/	/
CCOC(=O)c1c(C)n(-c2ccccc2)c2ccc(OC(=O)c3ccccc3NC(=O)C(C)C)cc12	/	-0.5	-17.4%[46.1 µM]	/	/	/
C=C(C)CNC(=O)c1ccc(OC2CCN(S(=O)(=O)N(C)C)CC2)cc1	-3.1%	20.1	-1.2%	13.1µM*	-0.7%[46.1 µM]	2.4%
C/C(=C\C(=O)c1ccc(C)cc1)Nc1cccc(O)c1	12.6µM*	88.9	-26.0%	144.7%	-15.7%	398.4%
COc1cc(OC)cc(-c2cc3c(Nc4ccc(OC)nc4)nccc3n2C)c1	/	-30.7	/	/	/	/
COc1c(/C=N/Nc2nc(N3CCCCC3)nc(N3CCCCC3)n2)cccc1[N+](=O)[O-]	?	-91.5*	-18.2%	?	?	?
O=c1[nH]c(CSc2ccccn2)nc2c1oc1ccccc12	18.8%	-22.6	5.62µM*	24.9%	?	i
COC(=O)c1ccccc1NC(=O)CSc1nc(C)cc(C)n1	3.2%	-34.7	-4.6%[46.1 µM]	43.5%	4.9%[46.1 µM]	18.8%
Oc1ccccc1/C=N/Nc1nn[nH]n1	6.2%	-29.6	/	-23.4%	/	3.9%
N[C@H](Cc1cc(I)c(Oc2ccc(O)c(I)c2)c(I)c1)C(=O)O	/	/	/	/	-21.7%	/
CC(Oc1ccc(Br)cc1)C(=O)Nc1cc(Cl)ccc1N1CCN(C)CC1 (stereo not drawn)	?	-4.3	?	11.7µM*	8.91µM*	11.7µM*
CC1(Cc2ccc3c(c2)OCO3)C(=O)Nc2ccc(-c3cccc(C(F)(F)F)c3)cc21 (stereo not drawn)	/	-7.6	/	/	/	/
COc1cc(C(=O)OCC(=O)NC(=O)NCc2ccccc2)ccc1OC(F)F	17.7%	1.8	-6.5%	-21.6%	0.8%	-6.6%
Cc1ccccc1OCC(=O)Nc1ccccc1-c1ccccc1NC(=O)COc1ccccc1C	?	-11.8	?	9.28µM*	?	8.28µM*
O=C(Nc1ccc(Cc2ccncc2)cc1)c1ccc([N+](=O)[O-])o1	?	-100.9*	?	-23.2%	?	?
Oc1ccc(N=Nc2ccccc2)o1	-3.7%	17.5	/	19.4%	/	5.5%
COc1ccc(NC(=O)c2ncn(-c3ccccc3)n2)cc1Cl	/	71.8	-0.2%[46.1 µM]	/	?	/
CCC/C(=N\NC(=O)CCC(=O)NCc1ccccc1)c1ccccc1	-28.7%	-0.2	3.98µM*	16.6%	?	-4.5%
O=C(NCc1ccc(F)cc1)C1CCCCN1S(=O)(=O)c1ccc(F)cc1 (stereo not drawn)	/	1.1	5.7%[46.1 µM]	/	/	/
COc1ccc(C)cc1S(=O)(=O)NCCC1=CCCCC1	35.5µM*	31.5	1.7%	/	20.5%	-12.9%
CC(=O)N(c1ccc(Cl)cc1)c1cn(C(C)=O)c2ccccc12	3.7%	72.2	-27.5%[46.1 µM]	-21.9%[5.75 µM]	?	-1.7%
CCc1ccc(S(=O)(=O)c2cn(C)c3cc(F)c(F)cc3c2=O)cc1	/	16.2	-21.5%[46.1 µM]	/	-13.5%[46.1 µM]	/
CC(=O)Nc1ccc(Nc2nnc(-c3ccc(O)cc3)c3ccccc23)cc1	?	-8.4	?	22.6%	?	-9.0%
COc1ccc(NC(=O)C2CC(c3cccc(Br)c3)=NO2)cc1OC (stereo not drawn)	?	-18.5	0.5%	10.4µM*	4.8%	-0.7%
SMILES	HCV inh	HCMV antiviral	LASV entry inh	Pf growth 96h	MARV entry inh	Pf growth 48h
Cn1c(-c2ccc([N+](=O)[O-])cc2)nc2ccccc21	13.6%	-13.1	-2.5%[46.1 µM]	26.4%	?	35.6%
CCCc1[nH]nc2c1C(/C(C)=C/c1ccccc1)C(C#N)=C(N)O2 (stereo not drawn)	-10.7%	-83.5*	-13.3%	?	?	-19.0%
CCC(CO)Oc1cc(NCc2ccc(O)cc2)c2ncn(C(C)C)c2c1 (stereo not drawn)	-9.0%	2.9	/	/	/	/
COc1ccc2[nH]c3c(c2c1)CCNC3c1ccc([N+](=O)[O-])o1 (stereo not drawn)	-16.7%	-37.3	/	6.9%	/	13.1µM*
CC(C)C(=O)Nc1cccc(COc2ccc(CN(Cc3ccccc3)C(=O)OC(C)(C)C)cc2)c1	0.501µM*	-34.4	/	/	/	/
COc1cccc([C@@H]2Oc3ccc(Br)cc3C(=O)[C@@H]2OC(=O)N[C@H]2CCCc3ccccc32)c1	/	/	/	/	-11.4%[14.2 µM]	/
Cc1nc(N2CCN(S(=O)(=O)c3ccc(F)cc3)CC2)c2c(-c3cccs3)csc2n1	?	-65.6*	?	?	?	?
CCCOc1ccc(C(=O)NC(=S)NCc2cccnc2)cc1	?	-64.7*	-16.7%	-19.0%	0.2%	6.7%
COc1ccc(C2CC(c3cccc(C(F)(F)F)c3)=NN2c2ccc(S(N)(=O)=O)cc2)cc1 (stereo not drawn)	?	-101.0*	/	/	/	/
COc1cc(OC)c(C(=O)O/N=C(\N)c2ccc(C)cc2)cc1OC	11.2µM*	20.1	?	79.5%	7.94µM*	?
O=[N+]([O-])c1ccc(/C=N/Nc2nc(N3CCCCC3)nc(N3CCCCC3)n2)o1	14.1µM*	-30.1	?	/	20.6µM*	?
COc1ccc(Cl)cc1NC(=O)CSc1ccc(-c2sc(C)nc2C)nn1	/	104.3	-3.6%[46.1 µM]	/	/	/
Cc1[nH]c2ccccc2c1C(=O)C(=O)NCc1ccco1	10.9%	-6.1	5.1%	11.7µM*	-6.2%	3.3%
COc1cccc(C2=Nn3c(nnc3-c3ccccc3O)SC2)c1	?	59.8	-15.4%	-21.8%	-27.2%	13.1µM*
CNC(=O)c1ccc(Nc2nnc(-c3ccc(C)c(S(=O)(=O)NCC4CCCO4)c3)c3ccccc23)cc1 (stereo not drawn)	?	-11.5	?	?	?	5.22µM*
COc1cccc(NC(=O)Cn2c(=O)n(CCc3ccc(OC)c(OC)c3)c(=O)c3ccccc32)c1	/	-1.1	16.5%[46.1 µM]	/	?	/
COc1cccc(-c2c(C(=O)N/N=C(\C)c3cccs3)nnn2-c2nonc2N)c1	?	+	/	-11.5%	/	-20.3%
Fc1ccc(N/N=C/c2ccncc2)c(F)c1	1.5%	113.0	0.6%	5.6%	32.9%	86.0%
N=C(N)Sc1nc(N2CCCCC2)nc(N2CCCCC2)n1	16.4%	27.5	21.4%	9.4%	14.0%	27.1%
Cc1ccccc1-c1nc(CN2CCC(C(=O)NCCC3=CCCCC3)CC2)c(C)o1	6.31µM*	-4.0	?	/	?	?
Cc1ccc(C(=O)Nc2cccc(C(=O)OCc3cc(=O)n4nc(C5CC5)sc4n3)c2)cc1	/	68.1	5.4%[46.1 µM]	/	/	/
COCCC(=O)Nc1ccc2c(c1)CN(C(=O)c1ccc(CSC)o1)CC2	10µM*	50.3	-17.1%[46.1 µM]	13.1µM*	-5.1%[46.1 µM]	?
